Screening results as filed in PubChem.
NS1 function inh: influenza NS1 inhibition. AID 2326. hit rate 0.4% among 270,000. Potency, µM (highest dose often 46.1 µM), for inactives: top-dose activity, positive = more growth; calls by dose curve; further: potency means the concentration at half of the fitted maximal effect; actives are rising curves; nearly all actives have a fitted effect of over 50% in size
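Growth recovery, yeast-based: influenza A NS1 expressed in S. cerevisiae causes slow growth, and suppressors are detected by OD600. The parent strain without NS1 is used as positive control.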
SARS PLP yeast: blocks SARS-CoV papain-like protease in a yeast assay; hit rate 0.19% among 330,000; S. cerevisiae expressing SARS-CoV PLpro, growth rescue; Potency, µM (highest dose often 32.9 µM), inactives show at the top dose activity, positive = growth rescue, hits mostly activators; calls by dose curve; further: potency means the concentration at half of the fitted maximal effect; 0% is about no effect; nearly all actives have a fitted effect of over 55% in size
Pf growth 48h: P. falciparum growth inhibition at 48 hours (one generation) | AID 504832 | Potency, µM (top dose mostly 28.7 µM), without a hit: at the highest dose activity change, negative = inhibition, most hits filed as inhibitors | P. falciparum luciferase growth in erythrocytes, 48 h | hit rate 5.9% among 310,000; further: potency means the concentration at half of the fitted maximal effect; on the % scale 0 is the no-effect control and ±100 the full control effect
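Erythrocytes infected with P. falciparum carrying an integrated firefly luciferase reporter (2% hematocrit, 0.1% parasitemia final) were exposed to compounds in RPMI 1640 with 0.5% Albumax at 37 C, 5% CO2. Growth inhibition was scored as reduced luminescence.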
Pf growth 96h: P. falciparum growth inhibition at 96 hours | P. falciparum luciferase reporter growth, 96 h | hit rate 6.9% among 320,000 | AID 504834 | Potency, µM (top dose mostly 28.7 µM), inactives show at the highest dose activity change, negative = inhibition, hits mostly inhibitors; further: potency means the concentration at half of the fitted maximal effect; on the % scale 0 is the no-effect control and ±100 the full control effect
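Luminescence readout: decreased luciferase signal marks inhibited growth of reporter-expressing P. falciparum in infected red cells (2% hematocrit, 0.05% parasitemia final), exposed to compound two generations (96 h, 37 C, 5% CO2).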
Shiga inhibitor: inhibitors of Shiga toxin in Vero cells. Vero cells, Shiga toxin protein synthesis inhibition reporter. inhibition, % at 38.7 µM. hit rate 9.2% among 290,000; in the data active means inhibition mostly above about 28%, no sharp cut-off; inactive means mostly below about 43%; further: 0% is about no effect
CHX counter: affects cycloheximide protein synthesis inhibition readout, counter-screen; cell reporter, cycloheximide protein synthesis inhibition counterscreen; max response, %; hit rate 12% among 300,000; AID 2314; in the data active means max response mostly above about 13%, no sharp cut-off; inactive means mostly below about 14%; further: read at 38.3 µM for the half of the compounds with a filed dose; 0% is about no effect
Numbers without * were called inactive; ? = inconclusive; / = not tested or not shown; ! = not confirmed by another sample; [ ] = remark or other dose. This is a sample that favours compounds with a hit; in the whole collection about 21% have one here. Unless noted, the call rests on the fitted dose curve; in most records, active means well fitted inhibition curve with a large enough effect; inconclusive means small, poorly fitted or top-dose-only effect, or another doubt; inactive means no such curve, though single readings can be large or run the other way.

SMILES | NS1 function inh | SARS PLP yeast | Pf growth 48h | Pf growth 96h | Shiga inhibitor | CHX counter
CCCc1nc2ccccc2c(=O)n1/N=C/c1ccc(O)cc1 | -8% | 0% | 12µM* | ? | -14 | -2
O=C(NCCCc1ccccc1)c1cccc([N+](=O)[O-])c1 | -16% | -11% | 44% | -10% | 34 | 22*
CCOC(=O)c1c(C)[nH]c2cc(Br)c(OC)cc12 | -45% | -6% | ? | -6% | 1 | 18*
CC(=O)Oc1c(C)cc(O)c2ccccc12 | -52% | -5% | ? | ? | 4 | 12
O=C(Nc1ccsn1)c1ccc(Cl)cc1Cl | 7% | 1% | 134% | 137% | 47* | 41*
COc1ccc(C2CC(c3ccccc3)=NN2C(=O)CSc2ncccn2)cc1 (stereo not drawn) | -1% | 30% | ? | ? | 8 | -3
Cc1cccc2sc(NC(=O)CSCc3ccccc3)nc12 | -2% | 5% | / | 8% | 62 | 18*
O=C(c1c(F)cccc1F)N1CCCc2ccccc21 | -18% | -2% | -12% | -11% | / | 8
Cc1ccccc1NC(=O)c1ccccc1NC(=O)CCC(=O)O | 2% | -3% | -16% | 4% | -3 | 1
CCCCC(c1nnnn1C1CCCC1)N1CCN(C2CCCC2)CC1 (stereo not drawn) | 0% | 6% | ? | ? | -20 | 32*
COc1ccccc1Nc1nc(-c2sc(NC(=O)c3ccccc3)nc2C)cs1 | 12% | 4% | ? | ? | 26 | 9
O=C(Nc1ccc(F)cc1F)NC1CCCCCCC1 | -17% | 0% | 66% | -17% | 96* | 37*
COc1ccc(-c2noc(CN(C)C(=O)c3ccco3)n2)cc1 | 1% | 1% | 19% | 12% | 35 | 23
Cc1c(C)c2c(OCC(=O)NCc3ccncc3)cc3c(c2oc1=O)CCC(C)(C)O3 | 9% | -11% | ? | 2.9µM* | -9 | -2
COc1ccc(N2CCN(C(=O)c3nc4nc(C)cc(C)n4n3)CC2)cc1 | / | -7% | ? | -6% | -4 | 7
Cc1ccc(C(=O)CSc2nnc(COc3cccc4cccnc34)o2)cc1 | -44% | -9% | ? | 3.3µM* | 1 | 22
CCCC1O[C@@H]2CC3C4CCC5=CC(=O)C=C[C@]5(C)C4C(OC(C)=O)C[C@]3(C)[C@]2(C(=O)COC(C)=O)O1 (stereo partly drawn) | -1% | -9% | 9.3µM* | 1.2µM* | -3 | -2
CCc1ccc(OCC(=O)Nc2ncc3c(n2)CC(C)(C)CC3=O)cc1 | -2% | -2% | 8% | 3.3µM* | -17 | -6
O=C(Nc1ccc(Cc2ccncc2)cc1)c1cccc([N+](=O)[O-])c1 | -5% | -8% | 33% | -9% | -23 | 23*
COc1ccccc1C(=O)Nc1ccc(OCC(=O)N2CCCCC2C)cc1 (stereo not drawn) | / | -11% | -13% | ? | / | /
Cc1ccc(NC(=O)c2cc(=O)c3ccccc3o2)cc1 | -2% | 3% | 94% | -18% | 125 | 29*
Cc1ccc(C(=O)N/C(N)=N/c2nc3ccccc3o2)cc1 | -1% | 5% | / | 7% | 23 | 10
O=C1c2ccccc2CC1Sc1nnc(-c2ccccn2)o1 (stereo not drawn) | -11% | 3% | ? | 13µM* | 75* | 17*
N#Cc1c(NC(=O)CSC2=NCCS2)sc2c1CCCC2 | -19% | -7% | ? | 2.3µM* | -5 | -4
COc1ccccc1NC(=S)N(Cc1ccco1)Cc1cc2ccc(C)c(C)c2[nH]c1=O | ? | 13% | 12µM* | 150% | -3 | -2
Cc1c(O)nc(SCC(=O)Nc2nccs2)n(-c2ccccc2F)c1=O | 17% | 0% | 4% | ? | -2 | 1
